# Assay results published in PubChem BioAssay (NCATS).
# Inconclusive results are not listed. A call without a number means that no potency is given here. Activity calls are given as the source filed them. Calls come from the whole dose curve; as a rule, active = well fitted curve in the direction sought with a large enough effect; inconclusive = small, poorly fitted or top-dose-only effect, or another doubt; inactive = no such curve, though single readings can be large; an effect the other way counts as inactive or inconclusive.
# Experiments:
# Furin (Homo sapiens) = Furin (Homo sapiens) (UniProt P09958); test: Furin counterscreen qHTS for Zika virus inhibitors (AID 1347149); conditions: furin enzymatic counterscreen, fluorogenic substrate; series mostly up to 57.5 µM;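 note: purified recombinant full-length human furin enzyme at 5 nM; fluorescence gain from furin cutting a BOC-RVRR-AMC peptide substrate over 15 min; top concentration of the series differs between compounds; nearly all actives have a fitted effect of over 70% in size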
# In short: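 Fluorogenic cleavage of BOC-RVRR-AMC (2 microM final, Km ~15 µM) was monitored (ex 340, em 450 nm) at 37C after 15 min RT preincubation of 5 nM furin with compounds in HEPES pH 7.0 buffer with CaCl2 and Triton X-100. Percent inhibition was fitted to a 4-parameter Hill curve.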
# [1] = tested on: Zika virus NS2B-NS3 protease (unlinked); test: Optimization of GU AMC qHTS for Zika virus inhibitors: Unlinked NS2B-NS3 protease assay (AID 1347151); conditions: recombinant ZIKV NS2B-NS3 protease, fluorogenic AMC substrate; series mostly up to 52.5 µM; note: nearly all actives have a fitted effect of over 80% in size; note: potency is the fitted concentration of half-maximal effect
# In short: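 Fluorescence gain (340/450 nm) over 15 min at room temperature, ~20% conversion, gave percent inhibition fitted to a 4-parameter Hill equation; enzyme was unlinked NS2B-NS3 (25 nM final), pH 8.0 Tris buffer.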
# [2] = molecular target: N-terminal Xaa-Pro-Lys N-methyltransferase 1 (Homo sapiens) (UniProt Q9BV86); test: qHTS Assay for Inhibitors of N-terminal methyltransferase 1 (NTMT1): LOPAC validation of the NTMT1 SAHH-coupled ThioGlo3 Assay (AID 1347143); conditions: recombinant NTMT1, SAHH-coupled ThioGlo3 fluorescence; series mostly up to 114 µM;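 note: SAH from peptide methylation measured as thiol fluorescence via SAHH coupling and ThioGlo3; nearly all actives have a fitted effect of over 70% in size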; note: potency is the fitted concentration of half-maximal effect
# In short: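 Inhibition of NTMT1 methylation of peptide SPKRIA is followed by converting SAH with SAHH and labelling the released thiol with ThioGlo3. Plates are read at 340/450nm before and 30 min after reagent addition, both at room temperature.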
# [3] = tested on: Zika virus NS2B-NS3 protease; test: Primary screen GU AMC qHTS for Zika virus inhibitors (AID 1347154); conditions: Zika NS2B-NS3 unlinked protease, AMC fluorogenic substrate; series mostly up to 54.1 µM; note: nearly all actives have a fitted effect of over 70% in size
# In short: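 Fluorogenic AMC-substrate cleavage by noncovalent NS2B-NS3 protease complex (25 nM, pH 8.0 Tris buffer with Tween 20) followed for 15 minutes at room temperature (~20% conversion). Percent inhibition from ex340/em450 signal change, fitted by 4-parameter Hill equation.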
# [4] = tested on: Zika virus NS2B-NS3 protease (linked construct); test: Confirmatory screen NINDS AMC qHTS for Zika virus inhibitors (AID 1347152); conditions: Purified linked NS2B-NS3, AMC substrate fluorescence; series mostly up to 56.6 µM; note: potency is the fitted concentration of half-maximal effect; nearly all actives have a fitted effect of over 70% in size
# In short: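 IC50s from 4-parameter Hill fits of percent inhibition, based on AMC fluorescence gain (340/450 nm) over 15 min with 10 microM Bz-Nle-KRR-AMC. Enzyme: 1 nM linked NS2B-NS3 in Tris-HCl pH 8.0; 15-min compound preincubation.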
# [5] = tested on: Zika virus NS2B-NS3 protease (linked); test: 384 well plate NINDS AMC confirmatory qHTS for Zika virus inhibitors (AID 1347163); conditions: Recombinant NS2B-NS3 protease, Ac-VKTGKR-AMC fluorescence; note: potency is the fitted concentration of half-maximal effect; nearly all actives have a fitted effect of over 50% in size
# In short: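 Linked NS2B-NS3 protease (final 5 nM, 30 nM or 60 nM) was preincubated with compounds (final up to 1 mM) for ~15 minutes. Ac-VKTGKR-AMC substrate (final 30 microM) then reacted for 25 minutes at room temperature in the dark. Fluorescence (ex 355/em 460 nm) was normalized to no-enzyme and no-inhibitor controls.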
# [6] = tested on: Zika virus NS2B-NS3 protease (unlinked complex); test: Primary screen GU Rhodamine qHTS for Zika virus inhibitors: Unlinked NS2B-NS3 protease assay (AID 1347159); conditions: Recombinant ZIKV NS2B-NS3 protease, Rhodamine110 substrate fluorescence; series mostly up to 107 µM; note: nearly all actives have a fitted effect of over 60% in size
# In short: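 A qHTS format was used, with compound concentrations ranging up to 114 microM. Each compound was preincubated with 25 nM NS2B-NS3 protease, and the substrate was then added at 1.5 microM. Curves were fitted with a 4-parameter Hill model.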
# [7] = tested on: Zika virus NS2B-NS3 protease (linked construct); test: Primary screen NINDS Rhodamine qHTS for Zika virus inhibitors (AID 1347160); conditions: purified NS2B-NS3 protease, Rhodamine110 substrate fluorescence; series mostly up to 57.1 µM; note: nearly all actives have a fitted effect of over 55% in size
# In short: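 Kinetic fluorescence (Ex 480 nm, Em 540 nm) over 15 min with 1.5 microM Rhodamine110 peptide and 25 nM linked protease.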
# N-terminal Xaa-Pro-Lys N-methyltransferase 1 (Homo sapiens), sequence (Q9BV86 whole entry, looked up): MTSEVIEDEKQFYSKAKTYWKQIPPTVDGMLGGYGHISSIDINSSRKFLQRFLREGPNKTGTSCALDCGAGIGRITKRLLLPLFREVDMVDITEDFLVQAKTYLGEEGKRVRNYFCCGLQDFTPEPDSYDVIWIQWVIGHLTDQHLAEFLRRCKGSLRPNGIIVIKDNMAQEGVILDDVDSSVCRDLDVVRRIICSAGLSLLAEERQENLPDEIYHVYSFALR
# Furin (Homo sapiens), sequence (P09958 whole entry, looked up): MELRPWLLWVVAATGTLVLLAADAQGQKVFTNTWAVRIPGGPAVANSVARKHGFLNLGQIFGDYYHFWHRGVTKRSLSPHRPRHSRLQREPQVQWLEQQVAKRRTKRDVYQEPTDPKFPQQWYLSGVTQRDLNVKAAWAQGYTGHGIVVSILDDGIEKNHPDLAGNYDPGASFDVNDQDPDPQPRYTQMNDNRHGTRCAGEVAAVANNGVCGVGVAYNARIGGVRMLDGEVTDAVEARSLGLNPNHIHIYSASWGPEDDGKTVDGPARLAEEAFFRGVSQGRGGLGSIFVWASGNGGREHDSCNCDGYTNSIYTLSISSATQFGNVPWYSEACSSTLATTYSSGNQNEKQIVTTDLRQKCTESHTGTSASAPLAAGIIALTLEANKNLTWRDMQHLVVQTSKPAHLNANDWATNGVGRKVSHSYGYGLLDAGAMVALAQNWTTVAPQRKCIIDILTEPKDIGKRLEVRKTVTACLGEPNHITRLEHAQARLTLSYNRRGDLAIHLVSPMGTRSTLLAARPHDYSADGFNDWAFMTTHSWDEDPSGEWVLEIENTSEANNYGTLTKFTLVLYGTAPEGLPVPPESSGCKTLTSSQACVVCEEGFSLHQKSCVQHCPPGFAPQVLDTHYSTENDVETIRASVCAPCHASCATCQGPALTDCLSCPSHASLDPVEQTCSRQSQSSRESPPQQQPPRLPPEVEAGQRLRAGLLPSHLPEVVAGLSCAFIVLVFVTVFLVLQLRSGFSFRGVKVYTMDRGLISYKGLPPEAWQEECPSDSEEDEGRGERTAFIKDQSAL
smiles,measurement,setting,value
CC[C@H](C)[C@H]1O[C@]2(C=C[C@@H]1C)C[C@@H]1C[C@@H](C/C=C(\C)[C@@H](O[C@H]3C[C@H](OC)[C@@H](O[C@H]4C[C@H](OC)[C@@H](O)[C@H](C)O4)[C@H](C)O3)[C@@H](C)/C=C/C=C3\CO[C@@H]4[C@H](O)C(C)=C[C@@H](C(=O)O1)[C@]34O)O2,Potency,Furin (Homo sapiens),inactive
same,Potency,[1],inactive
NCC(CP(=O)(O)O)c1ccc(Cl)cc1 (configuration not stated),Potency,[2],inactive
same,Potency,[1],inactive
same,Potency,[3],inactive
CC(N)Cc1c[nH]c2ccc(O)cc12 (configuration not stated),Potency,[1],inactive
same,Potency,[3],inactive
N[C@@H](Cn1oc(=O)[nH]c1=O)C(=O)O,Potency,[2],inactive
same,Potency,[1],inactive
same,Potency,[3],inactive
Nc1ccc(CCN2CCN(c3cccc(C(F)(F)F)c3)CC2)cc1,Potency,[1],inactive
same,Potency,[3],inactive
CCCN(CCC)[C@H]1CCc2c(F)ccc(O)c2C1,Potency,[1],inactive
C[N+](C)(C)CC#CCOC(=O)Nc1cccc(Cl)c1,Potency,[2],inactive
same,Potency,[1],inactive
same,Potency,[3],inactive
C[N+]1(C)CCc2cc3c(cc2[C@H]1[C@@H]1OC(=O)c2c1ccc1c2OCO1)OCO3,Potency,[1],inactive
CCN1C[C@@]2(COC)C3[C@@H](OC)C4[C@@H]1C3([C@@H]1C[C@]3(O)[C@H](OC(=O)c5ccccc5)[C@@H]1[C@]4(OC(C)=O)[C@@H](O)[C@@H]3OC)[C@H](OC)C[C@H]2O,Potency,[1],inactive
CN1CC[C@@]2(C)c3cc(OC(=O)Nc4ccccc4)ccc3N(C)[C@@H]12,Potency,[1],inactive
same,Potency,[3],inactive
c1ccc2c(N3CCNCC3)cccc2c1,Potency,[2],50.1 µM (active)
same,Potency,[1],26.7 µM (active)
same,Potency,[3],inactive
NC(N)=NOCC[C@H](N)C(=O)O,Potency,[2],inactive
same,Potency,[1],inactive
same,Potency,[3],inactive
CCOC(=O)c1ncn2c1[C@@H]1CCCN1C(=O)c1cc(OC)ccc1-2,Potency,[1],inactive
C[N+]1(C)CCOC(O)(c2ccc(-c3ccc(C4(O)C[N+](C)(C)CCO4)cc3)cc2)C1 (configuration not stated),Potency,[2],inactive
same,Potency,[1],inactive
same,Potency,[3],inactive
c1ccc2c(c1)[I+]c1ccccc1-2,Potency,[2],50.1 µM (active)
same,Potency,[1],inactive
same,Potency,[3],inactive
CCCCCOc1cc2c(cc1-c1cc(/C=C/C(=O)O)ccc1O)C(C)(C)CCC2(C)C,Potency,[4],9.87 µM (active)
same,Potency,[5],25.1 µM (active)
O=C1C[C@@H]2OCC=C3CN4CC[C@]56c7ccccc7N1[C@H]5[C@H]2[C@H]3C[C@H]46,Potency,[6],inactive
same,Potency,[7],inactive
